From the supplement of paper PMC6607015
Structures can show the parent of a compound that is named as a salt.

Key:
Conditions in all cases: compound concentration in added solution (µM; 5 µl added to 20 µl cells): 10; 18 h
A431 [1] = assay: LBPA endosome anti-LBPA integrated intensity (sum per cell), Z-score; higher = more LBPA staining
Procedure, shortened: (§1)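 HeLa MZ or A431 cells (3,500/well in 20 µl) were seeded onto 5 µl of 10 µM compound solution in duplicate 384-well imaging plates, incubated 18 h, then fixed in 4% PFA. Cells were stained with 6C4 anti-LBPA antibody, filipin, propidium iodide and CellTracker green, and four 20× images were taken per well. MetaXpress segmentation gave per-cell integrated LBPA or filipin intensity, either whole-cell or within LBPA endosomes. Values are Z-scores normalised in AcuityXpress.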

HeLa MZ [2] = assay: as above
Procedure, shortened: as §1

A431 [3] = assay: whole-cell filipin (free cholesterol) integrated intensity, Z-score; higher = more cholesterol staining
Procedure, shortened: as §1

HeLa MZ [4] = assay: as above
Procedure, shortened: as §1

A431 [5] = assay: filipin (cholesterol) integrated intensity within LBPA endosomes, Z-score; higher = more cholesterol in LBPA endosomes
Procedure, shortened: as §1

HeLa MZ [6] = assay: as above
Procedure, shortened: as §1

| SMILES | LBPA endosome anti-LBPA integrated intensity (z-score) (A431 [1]) | LBPA endosome anti-LBPA integrated intensity (z-score) (HeLa MZ [2]) | whole-cell filipin (z-score) (A431 [3]) | whole-cell filipin (z-score) (HeLa MZ [4]) | filipin (z-score) (A431 [5]) | filipin (z-score) (HeLa MZ [6]) |
| --- | --- | --- | --- | --- | --- | --- |
| CCCOc1cc(N)ccc1C(=O)OCCN(CC)CC [Propoxycaine hydrochloride] | 0.303 | 1.24 | 0.398 | 0.62 | -0.0905 | 0.287 |
| O=C(CCCN1CCC(O)(c2ccc(Br)cc2)CC1)c1ccc(F)cc1 [Bromperidol] | 2.59 | 2.09 | 1.76 | 1.12 | 2.09 | 1.82 |
| OC(CCCN1CCCCC1)(c1ccccc1)c1ccccc1 [Diphenidol hydrochloride] | -0.218 | 0.517 | -0.613 | -0.594 | -0.133 | -0.0129 |
| O=C(O)CCNC(=O)c1ccc(/N=N/c2ccc(O)c(C(=O)O)c2)cc1 [Balsalazide Sodium] | -0.394 | -0.755 | -0.213 | 0.475 | -0.386 | -0.346 |
| CN1CCN2c3ccccc3Cc3ccccc3C2C1 (configuration not stated) [Mianserine hydrochloride] | 1.6 | 1.07 | 1.17 | 0.96 | 1.16 | 1.54 |
| CC(C)/N=c1\cc2n(-c3ccc(Cl)cc3)c3ccccc3nc-2cc1Nc1ccc(Cl)cc1 [Clofazimine] | 1.95 | 1.42 | -0.119 | -1.15 | 0.416 | -0.0158 |
| Oc1c(I)cc(Cl)c2cccnc12 [Clioquinol] | -0.492 | -0.976 | -0.314 | 0.216 | -0.526 | -0.604 |
| CN1CCCCC1CCN1c2ccccc2Sc2ccc([S+](C)[O-])cc21 (configuration not stated) [Mesoridazine besylate] | 0.975 | 2.18 | 0.066 | 0.244 | 0.618 | 1.37 |
| CC[C@H]1OC(=O)[C@H](C)[C@@H](O[C@H]2C[C@@](C)(OC)[C@@H](O)[C@H](C)O2)[C@H](C)[C@@H](O[C@@H]2O[C@H](C)C[C@H](N(C)C)[C@H]2O)[C@](C)(O)C[C@@H](C)C(=O)[C@H](C)[C@@H](O)[C@]1(C)O [Erythromycin] | 0.476 | -0.196 | 0.409 | -0.0449 | 0.977 | 0.203 |
| N=C(N)NCc1cccc(I)c1 [Iobenguane sulfate] | -0.605 | -1.1 | -0.881 | -0.23 | -0.54 | -0.449 |
| Nc1nc(=S)c2ncn([C@@H]3O[C@H](CO)[C@@H](O)[C@H]3O)c2[nH]1 [Thioguanosine] | -0.355 | 1.49 | -1.06 | -0.863 | -0.656 | -0.626 |
| CC[C@@H]1C(=O)OC[C@@H]1Cc1cncn1C [Pilocarpine nitrate] | -0.402 | -0.0375 | -0.715 | -0.63 | -0.502 | -0.573 |
| NC(=O)c1ccc[n+]([C@@H]2O[C@H](COP(=O)([O-])OP(=O)(O)OC[C@H]3O[C@@H](n4cnc5c(N)ncnc54)[C@H](O)[C@@H]3O)[C@@H](O)[C@H]2O)c1 [Nadide] | -0.373 | -0.766 | -0.714 | -0.46 | -0.413 | -0.768 |
| CN1C2CCCC1CC(NC(=O)c1nn(C)c3ccccc13)C2 (configuration not stated) [Granisetron] | 0.179 | 1.05 | 0.826 | 0.449 | -0.132 | 0.382 |
| CS(=O)(=O)c1ccc([C@@H](O)[C@@H](CO)NC(=O)C(Cl)Cl)cc1 [Thiamphenicol] | -0.461 | -0.533 | -0.551 | -0.526 | -0.439 | -0.625 |
| CNCC(O)c1ccc(O)c(O)c1 (configuration not stated) [Racepinephrine HCl] | -0.253 | -0.0976 | 0.725 | 0.18 | -0.509 | -0.366 |
| COc1ccc(CN(CCN(C)C)c2ccccn2)cc1 [Pyrilamine maleate] | -0.379 | 0.813 | -0.723 | -0.374 | -0.426 | 0.0714 |
| CCCCC[C@H](O)/C=C/[C@H]1[C@H](O)CC(=O)[C@@H]1CCCCCCC(=O)O [Alprostadil] | -0.322 | -0.486 | 0.113 | -0.324 | -0.323 | -0.34 |
| CN1CCOC(c2ccccc2)c2ccccc2C1 (configuration not stated) [Nefopam hydrochloride] | -0.544 | -0.0559 | -0.752 | -0.617 | -0.509 | -0.197 |
| CCCCc1oc2ccccc2c1C(=O)c1cc(I)c(OCCN(CC)CC)c(I)c1 [Amiodarone hydrochloride] | 1.78 | 0.0569 | 0.251 | 0.182 | 2.45 | 1.95 |
| CCN1CCC[C@H]1CNC(=O)c1c(O)c(Cl)cc(Cl)c1OC [Raclopride] | -0.484 | -0.235 | -0.93 | -0.588 | -0.489 | -0.47 |
| Cc1cc(NC(=O)C2=C(O)c3ccccc3S(=O)(=O)N2C)no1 [Isoxicam] | -0.656 | -1.14 | -0.786 | -0.746 | -0.604 | -0.633 |
| O=C1OC(CN2CCOCC2)CN1/N=C/c1ccc([N+](=O)[O-])o1 (configuration not stated) [Furaltadone hydrochloride] | -0.539 | -0.499 | -0.319 | -0.322 | -0.493 | -0.666 |
| Nc1ccc(S(=O)(=O)Nc2cnc3ccccc3n2)cc1 [Sulfaquinoxaline sodium salt] | -0.491 | -0.359 | -0.235 | -0.279 | -0.43 | -0.432 |

| SMILES | LBPA endosome anti-LBPA integrated intensity (z-score) (A431 [1]) | LBPA endosome anti-LBPA integrated intensity (z-score) (HeLa MZ [2]) | whole-cell filipin (z-score) (A431 [3]) | whole-cell filipin (z-score) (HeLa MZ [4]) | filipin (z-score) (A431 [5]) | filipin (z-score) (HeLa MZ [6]) |
| --- | --- | --- | --- | --- | --- | --- |
| O=C1c2c(O)cccc2Cc2cccc(O)c21 [Anthralin] | -0.344 | 0.592 | 0.169 | 2.01 | -0.334 | -0.134 |
| NC(CO)C(=O)NNCc1ccc(O)c(O)c1O (configuration not stated) [Benserazide hydrochloride] | -0.379 | 0.144 | -0.376 | -0.254 | -0.42 | -0.5 |
| CC(C)C(=O)c1c(C(C)C)nn2ccccc12 [Ibudilast] | -0.434 | -0.686 | 0.153 | -0.112 | -0.402 | -0.704 |
| CN1CCC(=C2c3ccccc3CCc3sccc32)CC1 [Pizotifen malate] | 2.92 | 2.11 | 2.58 | -0.0276 | 2.82 | 1.53 |
| O=C(O)c1ccccc1Nc1cccc(C(F)(F)F)c1 [Flufenamic acid] | -0.586 | -0.521 | -0.734 | -0.685 | -0.54 | -0.632 |
| NC(=O)N/N=C/c1ccc([N+](=O)[O-])o1 [Nitrofural] | -0.562 | -0.605 | -0.633 | -0.478 | -0.506 | -0.689 |
| CC(C)NCC(O)c1ccc(O)c(O)c1 (single isomer, unassigned; (+)) [(+)-Isoproterenol (+)-bitartrate salt] | -0.327 | 0.363 | -0.262 | -0.346 | -0.516 | -0.475 |
| Cc1cc2c(cc1S(N)(=O)=O)S(=O)(=O)CCC2 [Meticrane] | -0.412 | -0.455 | -0.803 | -0.699 | -0.464 | -0.558 |
| CC1(C)S[C@@H]2[C@H](NC(=O)[C@H](N)c3ccc(O)cc3)C(=O)N2[C@H]1C(=O)O [Amoxicillin] | -0.419 | 0.0287 | -0.393 | -0.0853 | -0.524 | -0.539 |
| CCC1(c2ccccc2)NC(=O)N(C)C1=O (configuration not stated) [Mephenytoin] | -0.412 | -0.524 | -0.0979 | -0.325 | -0.496 | -0.516 |
| CN[C@@H]1[C@H](O)[C@H](NC)[C@H]2O[C@@]3(O)C(=O)C[C@@H](C)O[C@H]3O[C@@H]2[C@H]1O [Spectinomycin dihydrochloride] | -0.507 | -0.585 | -0.388 | -0.158 | -0.451 | -0.309 |
| CCN(CC)CCOc1ccc(C(=C(Cl)c2ccccc2)c2ccccc2)cc1 [Clomiphene citrate (Z,E)] | 1.86 | 0.54 | 0.0851 | 1.03 | 2.72 | 3.06 |
| COc1ccccc1N1CCN(CCCNc2cc(=O)n(C)c(=O)n2C)CC1 [Urapidil hydrochloride] | -0.297 | 0.724 | -0.315 | 0.116 | -0.29 | -0.0207 |
| CCN1CCCC(OC(=O)C(c2ccccc2)c2ccccc2)C1 (configuration not stated) [Piperidolate hydrochloride] | 1.4 | 1.47 | 1.77 | 1.11 | 1.7 | 0.861 |
| COc1ccc2cc([C@@H](C)C(=O)O)ccc2c1 [(R) -Naproxen sodium salt] | -0.646 | -1.68 | -0.677 | -0.633 | -0.535 | -0.58 |
| CCOC(=O)Nc1ccc2c(c1)N(C(=O)CCN1CCOCC1)c1ccccc1S2 [Moricizine hydrochloride] | -0.59 | 0.328 | -0.0401 | 0.0759 | -0.436 | 0.233 |
| CC(C)(C)NCC(O)COc1cccc2c1CCC(=O)N2 (configuration not stated) [Carteolol hydrochloride] | -0.364 | 0.373 | -0.558 | -0.304 | -0.479 | -0.264 |
| O=C(COc1ccc(Cl)cc1)N1CCN(Cc2ccc3c(c2)OCO3)CC1 [Fipexide hydrochloride] | -0.365 | 0.298 | -0.792 | -0.7 | -0.47 | -0.495 |
| CC(CN(C)C)CN1c2ccccc2CCc2ccccc21 (configuration not stated) [Trimipramine maleate salt] | 2.39 | 1.13 | 1.92 | 0.599 | 2.57 | 1.53 |
| Clc1ccc(CSC(Cn2ccnc2)c2ccc(Cl)cc2Cl)cc1 (configuration not stated) [Sulconazole nitrate] | 0.249 | 1.59 | 1.22 | 1.32 | 0.361 | 0.461 |
| CC1(C)O[C@@H]2C[C@H]3[C@@H]4C[C@H](F)C5=CC(=O)CC[C@]5(C)[C@H]4[C@@H](O)C[C@]3(C)[C@]2(C(=O)CO)O1 [Flurandrenolide] | -0.226 | -0.763 | -0.173 | 0.429 | -0.236 | -0.297 |
| CN1C(=O)OC(C)(C)C1=O [Trimethadione] | -0.446 | -0.0741 | -0.388 | -0.0387 | -0.476 | -0.496 |
| CC(=O)NCCCS(=O)(=O)O [Acamprosate calcium] | -0.335 | 0.472 | -0.555 | -0.465 | -0.407 | -0.547 |
